# Measured values as given in PubChem BioAssay (NCATS).
# Records with an inconclusive call do not appear. Values without a mark were called inactive. Active and inactive are the calls of the source. Calls come from the whole dose curve; as a rule, active = well fitted curve in the direction sought with a large enough effect; inconclusive = small, poorly fitted or top-dose-only effect, or another doubt; inactive = no such curve, though single readings can be large; an effect the other way counts as inactive or inconclusive.
# Experiment: P-glycoprotein substrates identified in KB-8-5-11 adenocarcinoma cell line, qHTS therapeutic library screen (AID 1346987); note: nearly all actives have a fitted effect of over 65% in size; note: potency is the fitted concentration of half-maximal effect; for activity change, negative = cytotoxicity: % is set by controls: 0 for no effect and ±100 for the full control effect
# Details: KB-8-5-11 (P-gp overexpressing) viability, CellTiter-Glo, 72 h; series mostly up to 44.5 µM; activity change, negative = cytotoxicity: at the top concentration
# Summary of the method: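 In this qHTS, P-gp-rich KB-8-5-11 cells received library compounds across a concentration range. Viability was quantified by luminescence after 72 h at 37 degree C.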
Structure (SMILES),"activity change, negative = cytotoxicity [%]",Potency
NC(N)=O,-11.9,–
C/C(=C\C(=O)OCCCCCCCCC(=O)O)C[C@@H]1OC[C@H](C[C@@H]2O[C@H]2[C@@H](C)[C@H](C)O)[C@@H](O)[C@H]1O,–,inactive
Cc1c(N)nc([C@H](CC(N)=O)NC[C@H](N)C(N)=O)nc1C(=O)N[C@H](C(=O)N[C@H](C)[C@@H](O)[C@H](C)C(=O)N[C@H](C(=O)NCCc1nc(-c2nc(C(=O)NCCCCN=C(N)N)cs2)cs1)[C@@H](C)O)[C@@H](O[C@@H]1O[C@@H](CO)[C@@H](O)[C@H](O)[C@@H]1O[C@H]1O[C@H](CO)[C@@H](O)[C@H](OC(N)=O)[C@@H]1O)c1cnc[nH]1,-26.3,–
C=Cc1c(C)c2cc3nc(cc4[nH]c(cc5nc(cc1[nH]2)C(C)=C5CCC(=O)OC)c(CCC(=O)O)c4C)[C@@]1(C)C3=CC=C(C(=O)OC)[C@H]1C(=O)OC,-2.42,–
C=C(C)C1CC=C(C)CC1 (stereo not given),-3.92,–
O=C(O)[C@H]1C(=CCO)O[C@H]2CC(=O)N12,4.2,–
CO[C@H]1O[C@@H]2O[C@@]3(C)CC[C@H]4[C@H](C)CC[C@@H]([C@H]1C)[C@@]24OO3,-27.5,–
CC[C@H]1OC(=O)[C@H](C)[C@@H](O[C@H]2C[C@@](C)(OC)[C@@H](O)[C@H](C)O2)[C@H](C)[C@@H](O[C@@H]2O[C@H](C)C[C@H](N(C)C)[C@H]2O)[C@](C)(O)C[C@@H](C)CN(C)[C@H](C)[C@@H](O)[C@]1(C)O,-0.278,–
C[Si](C)(C)O[Si](C)(C)C,-1.31,–
OB(O)O,11.5,–
C[C@H]1[C@@H](OC(=O)CCC(=O)O)O[C@@H]2OC3(C)CC[C@H]4[C@H](C)CC[C@@H]1[C@@]24OO3,–,4.61 µM (active)
CC1=CC(=O)NS(=O)(=O)O1,-5.73,–

# Experiment: NS1 protein of Zika virus - qHTS assay to identify small molecule inhibitors in human HEK 293 cells (AID 1347053);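 note: plate controls were infected untreated cells for no effect and uninfected cells for full effect; nearly all actives have a fitted effect of over 55% in size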
# Details: HEK293 ZIKV MR766 infection, NS1 TR-FRET, 24 h; series mostly up to 46.1 µM; activity change, negative = inhibition: at the top concentration
# Text: National Center for Advancing Translational Sciences [NCATS]
# Johns Hopkins University School of Medicine
# The non-structural 1 (NS1) protein of zika virus is known to associate with the viral replication complex. This cell-based TR-FRET ZIKV NS-1 assay measures the increased NS-1 protein in human HEK 293 cells after a 24-hour Zika virus infection by a TR-FRET assay readout. A decrease in the Time-resolved fluorescence energy transfer (TR-FRET) signal in this assay by small molecule treatment indicates an inhibitory effect of the small molecule on the expression of Zika virus NS1 correlating with Zika virus replication.
# HEK 293 cells were cultured in EMEM (ATCC, Cat. # 30-2003) medium with 10% fetal bovine serum (GE healthcare Life Sciences, Cat. # SH30071.03), and 1% Pen/Strep (Gibco, Cat. # 15140-122). Cells were seeded in the assay plate and incubated at 37 C with 5% CO2 for 20 hours. Compounds were added to cells and incubated for one hour before addition of ZIKV MR766 strain solution to cells (MOI = 0.5). After an incubation at 37 C for 24 hours, the reagent mixture of TR-FRET ZIKV NS1 assay using two anti-ZIKV NS1 antibodies was added to assay plates. The TR-FRET signals in assay plates were measured using an Envision plate reader (PerkinElmer). Data were normalized by using the cell-containing wells without ZIKV as a negative control (0% NS-1) and wells containing ZIKV infected cells as a positive control (100% NS-1 level).
row,Structure (SMILES),"activity change, negative = inhibition [%]"
1,CN(C)CCCSc1ccccc1NC(=O)/C=C/c1ccccc1,11.1
2,O=C(O)CCC(=O)c1ccc(-c2ccccc2)cc1,1.76
3,COc1ccc2nc(NC(=O)Nc3ccccc3)sc2c1,-1.88
